Reference: PubChem BioAssay (NCI)
The panel holds about 83,000 compounds, 20% with a hit somewhere; the sample as a whole holds those more often.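 Plates (96-well) were seeded with cells, treated with compound at one concentration, and incubated for 48 hours before percent growth was determined.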 Activity calls are given as the source filed them. Rule for the calls: active = growth percent below 10; inactive = the rest.

Assays:
Assay in all cases: NCI-60 one-dose screen, 48 h (100 = growth as untreated, 0 = no growth, -100 = all killed)
Details in all cases: 10 µM unless noted
[1] = system: DU-145 prostate
[2] = system: K-562 leukemia
[3] = system: MALME-3M melanoma
[4] = system: MDA-MB-231 breast
[5] = system: RXF 393 renal
[6] = system: SF-268 CNS
[7] = system: SF-295 CNS
[8] = system: SF-539 CNS
[9] = system: UACC-257 melanoma
[10] = system: M14 melanoma
[11] = system: HCT-15 colon
[12] = system: HT29 colon
[13] = system: SNB-75 CNS
[14] = system: U251 CNS
[15] = system: PC-3 prostate
[16] = system: SK-MEL-5 melanoma
[17] = system: UACC-62 melanoma
[18] = system: LOX IMVI melanoma
[19] = system: SK-MEL-28 melanoma

Measured: growth

O=C(CN1C(=O)c2ccccc2S1(=O)=O)Nc1nc(-c2cc3ccccc3oc2=O)cs1
inactive: [1] 108% | [2] 100% | [3] 101% | [4] 114% | [5] 105% | [6] 95.7% | [7] 102% | [8] 95.8% | [9] 99.8% | [10] 106% | [11] 108% | [12] 103% | [13] 97.3% | [14] 99.2% | [15] 97.7% | [16] 99.1% | [17] 97.8% | [18] 99.5% | [19] 107%

C/C=C(/C)C(=O)O[C@@H]1CC(C)(C)CC2C34OC(=O)[C@@]21CC[C@@]3(C)[C@]1(C)CCC2C(C)(C)C(=O)CC[C@]2(C)C1C[C@@H]4O (stereo partly specified)
inactive: [1] 77.9% | [2] 28.8% | [3] 85% | [4] 58.4% | [5] 76% | [6] 73.4% | [7] 78.4% | [8] 52.1% | [9] 64.6% | [10] 52.4% | [11] 38.4% | [12] 65.1% | [13] 64.1% | [14] 46.9% | [15] 25.4% | [16] 27.8% | [17] 55.3% | [18] 33.5% | [19] 75.8%

CCOC(=O)c1c(C)n2c(=O)cc(C)c3c(OC(C)=O)c(OC(C)=O)cc1c32
inactive: [1] 67.3% | [2] 22.3% | [3] 75% | [4] 86.7% | [5] 73.8% | [6] 49.6% | [7] 94.8% | [8] 72.1% | [9] 108% | [10] 83.2% | [11] 41.2% | [12] 102% | [13] 74.1% | [14] 50.9% | [15] 59.2% | [16] 50.3% | [17] 76.2% | [18] 42.4% | [19] 64.7%

CCOc1ccc(-c2cc(C3(S(=O)(=O)c4ccc(C)cc4)CC=CC3)on2)cc1
inactive: [1] 101% | [2] 70.9% | [3] 83.6% | [4] 91.8% | [5] 93.6% | [6] 98.6% | [7] 90% | [8] 98.6% | [9] 74.9% | [10] 107% | [11] 75.3% | [12] 77.7% | [13] 97.3% | [14] 89.4% | [15] 75.2% | [16] 69.8% | [17] 66.7% | [19] 115%

C=CCOC(=O)C1=C(C)N(CC)C(=O)N(CC)C1c1c(Cl)n(C)c2ccccc12 (stereo unspecified)
inactive: [1] 99.4% | [2] 93% | [3] 96.2% | [4] 80.6% | [5] 98.3% | [6] 87.3% | [7] 69.3% | [8] 88.2% | [9] 89.9% | [10] 75.1% | [11] 78.4% | [12] 82.3% | [13] 81.6% | [14] 88.3% | [15] 50.4% | [16] 96.5% | [17] 59.4% | [18] 52.8% | [19] 99.2%

CC(=O)/C(Br)=C/c1ccc(Br)o1
inactive: [1] 68.5% | [3] 61.4% | [4] 95.7% | [6] 75% | [7] 73.7% | [8] 94% | [9] 102% | [10] 64.9% | [11] 65.8% | [12] 62.4% | [13] 92.6% | [14] 80.4% | [15] 80.8% | [17] 85.9% | [18] 38.7% | [19] 60.8%
active: [2] 4.61% | [5] -13.5% | [16] -0.755%

COc1cc(/C=C/C(=O)c2ccc(-n3cc(CN4CCN(c5cc6c(cc5F)c(=O)c(C(=O)O)cn6C5CC5)CC4)nn3)cc2)cc(OC)c1OC
inactive: [1] 92.3% | [2] 60.7% | [3] 87.7% | [4] 66.4% | [5] 55.7% | [6] 77.2% | [7] 81.9% | [8] 82.5% | [9] 90.1% | [10] 88.1% | [11] 90.6% | [12] 99.2% | [13] 85.7% | [14] 68.4% | [15] 84.7% | [16] 79.7% | [17] 72.8% | [18] 55.7% | [19] 92%

OC1CSSC1Cn1cnc2c(Nc3ccc(F)c(Cl)c3)ncnc21 (stereo unspecified)
active: [10] -65.9%
inactive: [1] 85.8% | [2] 32.5% | [3] 65.1% | [4] 84.6% | [5] 114% | [6] 81.8% | [7] 106% | [8] 93.2% | [9] 82% | [11] 92.5% | [12] 83.2% | [13] 114% | [14] 84.3% | [15] 80.5% | [16] 88.2% | [17] 16.3% | [18] 47.9% | [19] 78.3%
